About 79,000 compounds went through this panel and 15% of them were active in at least one assay; those are over-represented in the sample as a whole. Activity calls are given as the source filed them. Rule as the data show it: active = growth inhibition above about 70%; inactive = the rest.
Assays:
[1] = NCI Yeast Anticancer Drug Screen. Data for the rad50 strain (AID 155);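 also: 0% = growth of vehicle-only cultures of the same strain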; conditions: S. cerevisiae rad50 strain growth inhibition, stronger effect = higher value
How it was run: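 Compounds were tested on a yeast strain with an engineered DNA damage repair alteration; the reported value is growth inhibition normalised to vehicle treatment.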

[2] = NCI Yeast Anticancer Drug Screen. Data for the mec2-1 strain (AID 157); conditions: S. cerevisiae mec2-1 strain, stronger effect = higher value
How it was run: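 Readout is yeast growth inhibition, normalised to vehicle-treated controls, in the mec2-1 strain exposed to compound.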

[3] = NCI Yeast Anticancer Drug Screen. Data for the sgs1 mgt1 strain (AID 161);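 also: 0% = growth of cultures given vehicle only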; conditions: S. cerevisiae sgs1 mgt1 strain, stronger effect = higher value
How it was run: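 Yeast cells carrying a defined DNA-repair defect were exposed to test compounds. Growth inhibition was measured relative to vehicle-treated controls.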

[4] = NCI Yeast Anticancer Drug Screen. Data for the cln2 rad14 strain (AID 165);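 also: 0% = growth equal to vehicle treated cultures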; conditions: S. cerevisiae cln2 rad14 strain, stronger effect = higher value
How it was run: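 Relative to vehicle controls, growth inhibition of compound-treated cln2 rad14 yeast was recorded.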

[5] = NCI Yeast Anticancer Drug Screen. Data for the bub3 strain (AID 167); conditions: S. cerevisiae bub3 mutant strain, stronger effect = higher value
How it was run: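 Growth of a checkpoint-deficient yeast mutant is measured after compound exposure. Values represent inhibition relative to vehicle.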

[6] = NCI Yeast Anticancer Drug Screen. Data for the mlh1 rad18 strain (AID 175); conditions: S. cerevisiae mlh1 rad18 strain growth inhibition, stronger effect = higher value
How it was run: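 Test agents were incubated with a yeast strain of defined genotype (DNA damage repair defect). Inhibition of growth was derived by comparison with vehicle-exposed cultures.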

[7] = at 5.0 µM (retest, dose inferred, filed as 0.5)
[8] = at 50.0 µM (retest, dose inferred, filed as 5.0)

| Structure (SMILES) | growth inhibition [1, 7] | growth inhibition [1, 8] | growth inhibition ([1]; at 50.0 µM) | growth inhibition [2, 7] | growth inhibition [2, 8] | growth inhibition ([2]; at 50.0 µM) | growth inhibition [3, 7] | growth inhibition [3, 8] | growth inhibition ([3]; at 50.0 µM) | growth inhibition [4, 7] | growth inhibition [4, 8] | growth inhibition ([4]; at 50.0 µM) | growth inhibition [5, 7] | growth inhibition [5, 8] | growth inhibition ([5]; at 50.0 µM) | growth inhibition [6, 7] | growth inhibition [6, 8] | growth inhibition ([6]; at 50.0 µM) |
| --- | --- | --- | --- | --- | --- | --- | --- | --- | --- | --- | --- | --- | --- | --- | --- | --- | --- | --- |
| O=C(O)/C=C/c1ccc(Cl)c(Cl)c1 | 9% (inactive) | 83% (active) | 93.1% (active) | -15% (inactive) | 55% (inactive) | 64.3% (inactive) | 11% (inactive) | 59% (inactive) | 55.1% (inactive) | 19% (inactive) | 45% (inactive) | 63.5% (inactive) | -1% (inactive) | 77% (active) | 86.8% (active) | -17% (inactive) | 90% (active) | 92.9% (active) |
| CCCCCN(CCCCC)CC(C)(C)C(O)c1ccc(OC)c2ccccc12 (stereo not given) | -2% (inactive) | 42% (inactive) | 51.9% (inactive) | -4% (inactive) | 18% (inactive) | 47.6% (inactive) | 1% (inactive) | 81% (active) | 52.5% (inactive) | -4% (inactive) | 27% (inactive) | 86.9% (active) | 0% (inactive) | 64% (inactive) | 33.2% (inactive) | -2% (inactive) | 57% (inactive) | 77.3% (active) |
| COc1ccc(N=Nc2ccc3oc(=O)c(C(=O)Nc4ccc(OC)cc4)cc3c2)cc1 | 24% (inactive) | 97% (active) | 94.8% (active) | 14% (inactive) | 97% (active) | 95.3% (active) | 14% (inactive) | 98% (active) | 95.5% (active) | 26% (inactive) | 94% (active) | 94.3% (active) | -25% (inactive) | 92% (active) | 95.3% (active) | 36% (inactive) | 97% (active) | 95.1% (active) |
| CC1=C(C(=O)Nc2ccccc2)C(c2ccc(C(C)C)cc2)C(C(=O)Nc2ccccc2)=C(C)N1 | 0% (inactive) | 94% (active) | 97.5% (active) | -3% (inactive) | 91% (active) | 94.6% (active) | 0% (inactive) | 94% (active) | 47.6% (inactive) | -13% (inactive) | 94% (active) | 90.8% (active) | 2% (inactive) | 93% (active) | 91% (active) | -3% (inactive) | 90% (active) | 96.2% (active) |
| Cc1cc(Cl)ccc1Nc1sc(C(=O)c2cc3cc(Cl)ccc3o2)c(N)c1C#N | 16% (inactive) | 53% (inactive) | 23.7% (inactive) | -3% (inactive) | 48% (inactive) | 45.5% (inactive) | 8% (inactive) | 65% (inactive) | 45% (inactive) | 6% (inactive) | 84% (active) | 83% (active) | 13% (inactive) | 55% (inactive) | 50.1% (inactive) | -7% (inactive) | 66% (inactive) | 36.5% (inactive) |
| O=C(Nc1ccccc1)OC1CCCC1 | 19% (inactive) | 94% (active) | 85.5% (active) | 11% (inactive) | 88% (active) | 11.8% (inactive) | 12% (inactive) | 92% (active) | 81.2% (active) | 8% (inactive) | 28% (inactive) | -3.85% (inactive) | 6% (inactive) | 90% (active) | 50.1% (inactive) | 12% (inactive) | 94% (active) | 82.8% (active) |
| O=C(O)CC(C(=O)O)C(c1cccc2ccccc12)c1cccc2ccc3ccccc3c12 (stereo not given) | 6% (inactive) | 98% (active) | 98.3% (active) | 5% (inactive) | 99% (active) | 98.2% (active) | -5% (inactive) | 99% (active) | 98.3% (active) | 4% (inactive) | 98% (active) | 98.7% (active) | 4% (inactive) | 99% (active) | 98.7% (active) | 7% (inactive) | 99% (active) | 97.8% (active) |
| Nc1ccc2nc(Nc3ccc(Cl)c(Cl)c3)cnc2c1 | -17% (inactive) | 97% (active) | 85.7% (active) | -1% (inactive) | 97% (active) | 86.5% (active) | 7% (inactive) | 97% (active) | 87.7% (active) | 14% (inactive) | 97% (active) | 87.2% (active) | 28% (inactive) | 95% (active) | 83.8% (active) | 25% (inactive) | 87% (active) | 80.8% (active) |
| CCc1ccc2c(-c3ccccc3)c3ccccc3c(-c3ccccc3)c2c1 | 0% (inactive) | -4% (inactive) | -7.9% (inactive) | 3% (inactive) | -10% (inactive) | -5.6% (inactive) | 1% (inactive) | 6% (inactive) | -9.25% (inactive) | -4% (inactive) | -11% (inactive) | 34.9% (inactive) | -4% (inactive) | -8% (inactive) | 7.35% (inactive) | -1% (inactive) | -8% (inactive) | 0.05% (inactive) |
| COC1OC(CI)C(OC(c2ccccc2)(c2ccccc2)c2ccccc2)C(OC(c2ccccc2)(c2ccccc2)c2ccccc2)C1OC(c1ccccc1)(c1ccccc1)c1ccccc1 (stereo not given) | -14% (inactive) | -6% (inactive) | 96.4% (active) | -17% (inactive) | -22% (inactive) | 98.5% (active) | -8% (inactive) | -18% (inactive) | 94.5% (active) | -10% (inactive) | 14% (inactive) | 97.8% (active) | 1% (inactive) | -13% (inactive) | 97% (active) | -17% (inactive) | 11% (inactive) | 95.9% (active) |

— PubChem BioAssay (NCI)
